Measured values: PubChem BioAssay AID2782 (National Center for Advancing Translational Sciences (NCATS), 2010)
Results filed as inconclusive are left out. Where a call stands in place of a potency, no number is given. The source made the active and inactive calls. Calls come from the whole dose curve; as a rule, active = well fitted inhibition curve with a large enough effect in the polarisation, with a control signal flat (not every such curve was filed as active); inconclusive = small, poorly fitted or top-dose-only effect, or effect the other way, or a change in a side signal; inactive = no such curve, though single readings can be large or run the other way; the % refers to the polarisation.

Assay: Confirmation of Inhibitors Targeting the Menin-MLL Interaction in MLL Related Leukemias: Competition With Texas Red Labeled MLL-derived Mutant Peptide
Details: fluorescence polarization, Texas Red MLL peptide displacement; series mostly up to 94.6 µM
Source text: qHTS Assay for Inhibitors Targeting the Menin-MLL Interaction in MLL Related Leukemias
NIH Chemical Genomics Center [NCGC]
NIH Molecular Libraries Probe Centers Network [MLPCN]
Assay Submitter (PI): Jolanta Grembecka, Tomasz Cierpicki, University of Virginia
Translocations of the MLL (Mixed Lineage Leukemia) gene are frequently found in human leukemias affecting both children and adults. Fusion of MLL to one of more than 60 genes results in generation of oncogenic proteins upregulating Hox genes, which are vital to blood cell development. Patients harboring fusion of the MLL gene suffer from aggressive leukemias and respond poorly to available therapies. All of the oncogenic fusion proteins have a preserved N-terminal fragment of MLL that has been identified to interact with menin. It has been recently discovered that association with menin is critical to the leukemogenic activity of the MLL fusion oncoproteins. Selective targeting of the menin-MLL interaction could provide an attractive therapeutic approach to develop novel drugs for MLL-related leukemias. Small molecules blocking the menin-MLL interaction should reverse the oncogenic potential of MLL fusion proteins.
We have developed and optimized a fluorescence polarization-based assay for the identification of Menin-MLL inhibitors. The assay was run employing two different MLL-derived peptides. The present assay uses a 12 amino acid peptide labeled with fluorescein at its N-terminus. This peptide consists of the menin high affinity binding motif from MLL and is potently bound by menin. Another peptide with a mutated sequence, labeled with Texas Red, was used in parallel as a less stringent screen for inhibitors.
The present assay was run to confirm the activity of hits from the primary screen using the peptide with a mutated sequence, labeled with Texas Red.
The Menin protein, the MLL-wild type (w.t.) derived peptide (N-terminal 12 amino acids), the MLL-derived peptide labeled with Texas Red and the MLL-w.t. peptide labeled with Fluorescein were kindly supplied by laboratory of Dr. Jolanta Grembecka, University of Virginia. All protein and peptide solutions were stored in single use aliquots at -80C. The Eu3+ Cyrptate-conjugated mouse monoclonal antibody anti-6 Histidine (Eu3+-AB) and the Streptavidin-XL665 conjugate (XL665) were purchased from Cisbio International (Bedford, MA). All antibody and XL665 conjugate solution stocks were stored in single use aliquots at -20C. The Buffer components for all assays were purchased from Sigma-Aldrich (St. Louis, MO) and Invitrogen (Carlsbad, CA).
1. FP reaction buffer: 50 mM Tris-HCl pH 7.5, 50 mM NaCl, 1mM DTT.
Before use, 0.05% BSA is added.
2. Menin protein, MLL-w.t. labeled with fluorescein, MLL-mutant peptide labeled with texas red.
Stored in singe use aliquots at -80C.
3. MLL-w.t. unlabeled peptide as positive control: 10 uM final in FP buffer.
1. Prepare Menin at 200 nM, MLL-w.t.-fluorescein at 25 nM, and MLL-mutant-texas red at 50 nM mixture in FP buffer.
2. Prepare Menin at 200 nM, MLL-w.t.-fluorescein at 25 nM, MLL-mutant-texas red at 50 nM, and 10 uM MLL-w.t. unlabeled mixture in FP buffer.
3. Prepare MLL-w.t.-fluorescein at 25 nM and MLL-mutant-texas red at 50 nM mixture in FP buffer.
3. Dispense 4 ul per well of reagent in step 1 in columns 2, 4 - 48 in a black 1536 well plate, dispense 4 ul per well of reagents from steps 2 and 3 in columns 1 and 3 respectively. Incubate plate at ambient for 15 minutes.
4. Transfer 23 nl per well of compound to plate and incubate at ambient for 1 hr.
5. Read fluorescence polarization for each label using the PerkinElmer Envision.
Envision protocol for fluorescein: FITC FP Dual Enh Mirror, Excitation filter 480, Emission filter (1) P-pol 535, Emission filter (2) S-pol 535
Envision protocol for texas red: FP Dual Enh Mirror, Excitation filter 555, Emission filter (1) P-pol 632, Emission filter (2) S-pol 632
Potency is the fitted concentration of half-maximal effect.

Compound	Potency
CCOc1ccc(-c2nn(-c3ccccc3)cc2/C=C2\SC(N)=NC2=O)cc1C	inactive
CC(=O)Nc1ccc(-c2cc3ccccc3o2)cc1	inactive
O=C(CC(Sc1ccc(Br)cc1)C(=O)O)c1ccc(F)cc1 (stereo not given)	inactive
CN(C)/C=C(/C(=O)c1ccc(Cl)cc1)S(=O)(=O)c1ccc(Cl)cc1	inactive
CCCC(c1nnnn1Cc1ccco1)N1CCN(C2CCCC2)CC1 (stereo not given)	79.4 µM (active)
CN1CCN(CC(=O)c2ccccc2F)CC1	inactive
O=C(/C=C/c1ccccc1)c1cccs1	inactive
Cc1cc(C)c2c(=O)cc(C(=O)NCc3ccccc3)oc2c1	inactive
C=C(C)CNC(=S)Nc1cccc2cnccc12	inactive
O=C(Nc1ccc(F)c(Cl)c1)c1cc(-c2ccco2)on1	31.7 µM (active)
O=C(CSc1nnc(-c2c[nH]c3ccccc23)o1)c1ccc(-c2ccccc2)cc1	35.5 µM (active)
CCC(C)CCCCC(=O)N[C@@H](CCN)C(=O)N[C@H](C(=O)N[C@@H](CCN)C(=O)N[C@H]1CCNC(=O)C([C@@H](C)O)NC(=O)[C@@H](CCN)NC(=O)[C@H](CCN)NC(=O)[C@H](CC(C)C)NC(=O)[C@@H](CC(C)C)NC(=O)[C@H](CCN)NC1=O)[C@@H](C)O (stereo not given in full)	7.94 µM (active)
CCCc1nc2c(=O)[nH]c3ccccc3c2o1	inactive
CCOC(=O)Cn1cnc2scc(-c3ccc(C)c(C)c3)c2c1=O	inactive
COc1cccc(NC(=O)N2CCCc3ccccc32)c1	inactive
O=C(NC1CCN(c2ncccn2)CC1)c1c(F)cccc1F	inactive
Cc1ccc(C2=NN(C(=O)c3ccccc3F)C(c3ccccc3F)C2)cc1 (stereo not given)	inactive
CCOc1ccccc1N(CC(=O)Nc1ccccc1C(=O)N1CCCC1)S(C)(=O)=O	inactive
O=C(Nc1nccs1)C(Br)C(Br)c1ccccc1 (stereo not given)	inactive
CC(c1cc2ccccc2s1)N(O)C(N)=O (stereo not given)	inactive

Compound	Potency
CCc1cc2c(N3CCN(c4nnc(CC)s4)CC3)ncnc2s1	11.2 µM (active)
C[N+]1(CCNC(=O)/C=N/O)CCCCC1	inactive
CCN1C(=O)[C@@H]2C(C(=O)c3cnccn3)=NN[C@@H]2C1=O	inactive
O=C(C1=C(O)C(=O)N(CCN2CCOCC2)C1c1cccc(Br)c1)c1cccs1 (stereo not given)	inactive
CN1CCN(CC(=O)Nc2ccc(S(=O)(=O)N(C)C)cc2)CC1	inactive
CC(NC(=O)c1cnc2ccccc2n1)c1ccccc1 (stereo not given)	inactive
Cc1cc(N/N=C/c2ccc(O)cc2)c2cccc(C)c2n1	71 µM (active)
COc1cc2c(cc1NC(=S)NC(=O)c1c(OC)cccc1OC)oc1ccccc12	11.2 µM (active)
CN(C)c1ccc(C2CC(=O)C=C(Nc3ccccc3N)C2)cc1 (stereo not given)	63.2 µM (active)
CCCC(=O)Nc1cccc(NC(=O)c2ccc([N+](=O)[O-])cc2Cl)c1	inactive
O=c1cc(O)c2ccccc2n1Cc1ccccc1F	inactive
NC(=O)[C@@H]1CCCNc2c(I)cc([N+](=O)[O-])cc2C(=O)N[C@@H](CCCN=C(N)N)C(=O)N[C@@H](CCCN=C(N)N)C(=O)N1	141 µM (active)
O=C(c1cc2c(=O)n3ccccc3nc2s1)N1CCOCC1	inactive
CC(c1ccncn1)N(C)Cc1nc(-c2ccc(C(F)(F)F)cc2)no1 (stereo not given)	inactive
COc1ccc(OC)c(C(c2c(C)[nH][nH]c2=O)c2c(C)[nH][nH]c2=O)c1	inactive
O=C(NNCS(=O)(=O)O)c1ccncc1	inactive
COC(=O)COc1ccc(C(C2C(=O)CC(C)(C)CC2=O)C2C(=O)CC(C)(C)CC2=O)cc1	inactive
COc1ccc(N(CC(=O)NC2CC3CCC2C3)S(=O)(=O)c2ccc(C)cc2)cc1OC (stereo not given)	inactive
c1ccc2c(c1)nc(N1CCOCC1)c1c3ccccc3[nH]c21	inactive
O=C(Nc1ccc2c(c1)OCO2)c1ccccc1	inactive
